Many of the other results were omitted from the sample, so the strongest signals are more common in it than they were.

Common to all, as to experiment: glycan array binding signal (z-score within array); higher = stronger binding
Holding throughout (conditions): glycan notation: IUPAC condensed, linker removed

Assay [1] addresses Fuc(a1-2)Gal(b1-4)GlcNAc(b1-2)Man. Summed up: (§1)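 Columns mapping to the same glycan were averaged after glycan names were converted to IUPAC-condensed notation. The data come from 3228 arrays in the Consortium for Functional Glycomics database, limited to those with an available protein sequence. Binding is reported as a within-array Z-score averaged across arrays of one protein sequence and across linkers.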

Assay [2] concerns the target Fuc(a1-2)Gal(b1-4)GlcNAc(b1-2)Man(a1-3)[Fuc(a1-2)Gal(b1-4)GlcNAc(b1-2)Man(a1-6)]Man(b1-4)GlcNAc(b1-4)GlcNAc. In outline: as §1
Assay [3] deals with Fuc(a1-2)[Gal(a1-3)]Gal(b1-4)GlcNAc(b1-3)GalNAc. Summed up: as §1
Assay [4] addresses Fuc(a1-2)[Gal(a1-3)]Gal(b1-4)GlcNAc(b1-6)GalNAc. In outline: as §1
Assay [5] has as its target Fuc(a1-2)[GalNAc(a1-3)]Gal(b1-4)GlcNAc(b1-2)Man(a1-3)[Fuc(a1-2)[GalNAc(a1-3)]Gal(b1-4)GlcNAc(b1-2)Man(a1-6)]Man(b1-4)GlcNAc(b1-4)GlcNAc. In outline: as §1
For assay [6], the target named is Fuc(a1-3)[Gal(b1-4)]GlcNAc(b1-6)[Gal(b1-3)GlcNAc(b1-3)]Gal(b1-4)Glc. Summed up:
as §1

Assay [7] addresses Fuc(a1-3)[Gal(b1-4)]GlcNAc6S. Summed up:
as §1

Assay [8] concerns the target Gal(a1-3)Gal(b1-3)GlcNAc(b1-6)GalNAc. Summed up:
as §1

The target in assay [9] is Gal(a1-3)[Gal(a1-4)]Gal(b1-4)GlcNAc. In outline: as §1
In a further assay the target is Gal(b1-3)GalNAc. In outline:
as §1

The target of assay [10] is Gal(b1-3)GlcNAc(b1-2)[Gal(b1-3)GlcNAc(b1-6)]Man(a1-6)[Gal(b1-3)GlcNAc(b1-2)Man(a1-3)]Man(b1-4)GlcNAc(b1-4)GlcNAc. Summed up:
as §1

Assay [11] concerns the target Gal(b1-3)GlcNAc(b1-3)Gal(b1-4)Glc. In outline:
as §1

In assay [12] the target is Gal(b1-4)GlcNAc(b1-2)Man(a1-3)Man(b1-4)GlcNAc(b1-4)GlcNAc. Summed up: as §1
In assay [13] the target is Gal(b1-4)GlcNAc(b1-2)Man(a1-3)[GlcNAc(b1-4)][Gal(b1-4)GlcNAc(b1-2)Man(a1-6)]Man(b1-4)GlcNAc(b1-4)GlcNAc. Summed up: as §1
Assay [14] addresses Gal(b1-4)GlcNAc(b1-3)Gal(b1-4)GlcNAc(b1-3)Gal(b1-4)GlcNAc(b1-3)Gal(b1-4)GlcNAc(b1-2)Man(a1-3)[Gal(b1-4)GlcNAc(b1-3)Gal(b1-4)GlcNAc(b1-3)Gal(b1-4)GlcNAc(b1-3)Gal(b1-4)GlcNAc(b1-2)Man(a1-6)]Man(b1-4)GlcNAc(b1-4)GlcNAc. In outline:
as §1

The target in assay [15] is Gal(b1-4)GlcNAc(b1-3)Gal(b1-4)GlcNAc(b1-3)[Gal(b1-4)GlcNAc(b1-3)Gal(b1-4)GlcNAc(b1-6)]GalNAc. In outline:
as §1

The target in assay [16] is Gal3S(b1-4)[Fuc(a1-3)]Glc6S. Summed up:
as §1

For assay [17], the target named is GalNAc(b1-3)Gal(a1-6)Gal(b1-4)Glc. Summed up: as §1
Another assay concerns the target GalNAc3S(b1-4)GlcNAc. Summed up:
as §1

Another assay deals with GlcA(b1-3)GlcNAc. In outline:
as §1

The target in assay [18] is GlcNAc(a1-3)Gal(b1-4)GlcNAc. Summed up: as §1
For assay [19], the target named is GlcNAc(a1-4)Gal(b1-4)GlcNAc(b1-3)Gal(b1-4)[Fuc(a1-3)]GlcNAc(b1-3)Gal(b1-4)[Fuc(a1-3)]GlcNAc. In outline: as §1
The target in assay [20] is GlcNAc(b1-2)[GlcNAc(b1-4)]Man(a1-3)[GlcNAc(b1-4)][GlcNAc(b1-2)[GlcNAc(b1-6)]Man(a1-6)]Man(b1-4)GlcNAc(b1-4)[Fuc(a1-6)]GlcNAc. In outline:
as §1

The target of another assay is GlcNAc(b1-3)Fuc. In outline: as §1
Assay [21] has as its target GlcNAc(b1-3)Gal(b1-3)GalNAc. Summed up: as §1
Assay [22] concerns the target GlcNAc(b1-3)Gal(b1-4)GlcNAc(b1-3)Gal(b1-4)GlcNAc(b1-3)GalNAc. Summed up: as §1
The target in the next assay is GlcNAc(b1-4)GlcNAc. Summed up: as §1
The target in assay [23] is GlcNAc6S(b1-3)Gal(b1-4)GlcNAc. In outline: as §1
In the next assay the target is Man(b1-4)GlcNAc. In outline:
as §1

Assay [24] concerns the target Neu5Ac(a2-3)Gal(b1-3)GalNAc(b1-4)[Neu5Ac(a2-8)Neu5Ac(a2-3)]Gal(b1-4)Glc. In outline: as §1
For assay [25], the target named is Neu5Ac(a2-8)Neu5Ac(a2-3)Gal(b1-3)GalNAc(b1-4)[Neu5Ac(a2-3)]Gal(b1-4)Glc. In outline: as §1
In assay [26] the target is Neu5Gc(a2-8)Neu5Gc(a2-6)Gal(b1-4)GlcNAc. Summed up: as §1

B1: FGFR2-Fc (protein)
chain: MVNVTDAISSGDDEDDTDGAEDFVSENSNNKRAPYWTNTEKMEKRLHAVPAANTVKFRCPAGGNPMPTMRWLKNGKEFKQEHRIGGYKVRNQHWSLIMESVVPSDKGNYTCVVENEYGSINHTYHLDVVERSPHRPILQAGLPANASTVVGGDVEFVCKVYSDAQPHIQWIKHVEKNGSKYGPDGLPYLKVLKHSGINSSNAEVLALFNVTEADAGEYICKVSNYIGQANQSAWLTVLPKQQAPGREKEITASPDYLETRPLEQKLISEEDLAANDILDYKDDDDKV
As to B1, the “glycan array binding signal (z-score)” value in [1] is 0.252; in assay [2], -0.068; in assay [3] it was 0.523; in [4], -0.635; in assay [5], 0.034; in assay [6] it was -0.327. Moreover, the “glycan array binding signal (z-score)” value is 1.73 in assay [7]; -0.722 in assay [8]; 0.989 in [9]; 0.236 with Gal(b1-3)GalNAc; 0.991 in assay [10]; -0.488 in assay [11]. The “glycan array binding signal (z-score)” value in assay [12] is -0.054; in [13], -0.552; in assay [14], 1.4; in assay [15], 0.9; in [16] it was 1.35; in assay [17] it was -0.126. Moreover, the “glycan array binding signal (z-score)” value in the assay with GalNAc3S(b1-4)GlcNAc is -0.098; with GlcA(b1-3)GlcNAc, -0.356; in assay [18], 22.2; in [19] it was 1.49; in assay [20], 0.045; with GlcNAc(b1-3)Fuc, 0.448. In addition, the “glycan array binding signal (z-score)” value in assay [21] is -0.02; in assay [22] it was 0.549; with GlcNAc(b1-4)GlcNAc, -0.264; in assay [23] it was 0.175; in the assay with Man(b1-4)GlcNAc, 0.038; in assay [24], -0.349.

B2: GNL (Galanthus nivalis) (protein)
chain: MGHHHHHHHHYGTLENGHWLMVGMSIFSKDRTVELRMQDDGKLAIYYNDHCAWQSTAQQVNNAKGAVMQGDGNFCIYDKNGKATWHTNTAAPSGDSHTFVSVQDDGNLVLYKNNGATPIWSSKSNK
For B2, the “glycan array binding signal (z-score)” value in assay [25] is -0.285; in [26], -0.194.

The values are drawn from the supplement of paper PMC8728848.
